Exocytosis inh: lytic granule exocytosis inhibition. AID 651702. inhibition, % at 10 µM. TALL-104 LAMP-1 surface exposure, flow cytometry; cells stimulated with thapsigargin and PMA. 360,000 tested, 0.66% active;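 active = inhibition above about 55%, limit read from the data; inconclusive = no clear call, values can overlap the other calls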
VLA-4 inh: inhibition in a human VLA-4 binding assay. AID 2557. VLA-4 expressing cells, ligand binding flow cytometry. 330,000 tested, 0.2% active. P13612. inhibition, % (about 7 µM as worked out from the volumes in the protocol); in the data active = inhibition above about 50%
V-ATPase pHluor: yeast V-ATPase proton transport regulation by pHLuorin; S. cerevisiae, pHLuorin cytosolic pH fluorescence; 350,000 tested, 0.37% active; AID 504577; response, % at 10 µM; in the data active = response mostly above about 7.3%, no sharp cut-off; inactive = mostly below about 5.4%; note: actives read high
MEX-5 binding: C. elegans MEX-5 TCR-2 RNA binding activity; activity score (negative = inhibition of binding), % at 10 µM; AID 1832; MEX-5/FITC-TCR2 RNA binding, fluorescence polarization; stronger effect = lower value; 300,000 tested, 0.38% active;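 active = inhibition past about -25% in most replicates, and total fluorescence under double the plate's negative control median, limit read from the data; inconclusive = replicates evenly split on the limit, or fluorescence at least double controls; inactive = too little inhibition in most replicates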
Target sequence (Q9XUB2 whole entry, looked up): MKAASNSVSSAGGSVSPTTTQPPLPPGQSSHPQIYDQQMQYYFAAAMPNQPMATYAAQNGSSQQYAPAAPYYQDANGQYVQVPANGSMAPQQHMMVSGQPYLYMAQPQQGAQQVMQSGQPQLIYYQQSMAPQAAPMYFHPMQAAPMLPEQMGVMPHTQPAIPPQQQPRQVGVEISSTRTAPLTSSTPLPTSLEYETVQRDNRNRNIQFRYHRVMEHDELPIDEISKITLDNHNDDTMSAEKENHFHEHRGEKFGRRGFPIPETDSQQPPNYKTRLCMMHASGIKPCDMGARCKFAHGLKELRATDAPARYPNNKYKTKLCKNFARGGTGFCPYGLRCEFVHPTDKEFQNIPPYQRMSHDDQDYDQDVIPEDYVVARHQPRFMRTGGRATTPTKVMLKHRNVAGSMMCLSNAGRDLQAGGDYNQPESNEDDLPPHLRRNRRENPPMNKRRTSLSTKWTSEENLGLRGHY
HTR2A ag: activates the mouse 5-HT2A serotonin receptor; P35363; CHO-K1 mHTR2A beta-arrestin complementation, luminescence; percent of 30 µM serotonin response; activation, % at 7.6 µM; 360,000 tested, 0.66% active; AID 624169;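 active = activation above a run cutoff, the mean activation of all tested compounds plus 3 SD, cut at about 14% in these data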
GASC-1 inh: inhibitors of human GASC-1 (JMJD2C) demethylase; AID 2099; inhibition, % at 2.35 µM; GST-JMJD2C(1-420) H3K9me3 demethylation, DELFIA europium; 330,000 tested, 0.069% active; Q9H3R0;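 active = more than half of a compound's replicate wells show inhibition beyond 50%, single wells judged on their own value; inconclusive = some, but no more than half, of replicates pass 50% inhibition; inactive = no replicate passes 50% inhibition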;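 note: signal counts dimethyl H3K9 product captured on neutravidin plate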
VLA-4 allo CP: confirmation of allosteric modulators of human VLA-4 integrin | shares compounds with VLA-4 inh | U937 cells, HUTS-21 LIBS mAb binding, flow cytometry; LDV ligand present at threefold Kd | inhibition, % at 6.7 µM | 1,300 tested, 2% active; in the data active = inhibition above about 40%
Large screens that a line does not name were inactive (follow-up assays come after a bar, where shown); ! = repeats disagree. Hits are enriched below; roughly 2.2% of the tested compounds scored in any of these assays.

O=C(CC1C(=O)NCCN1Cc1ccccc1C(F)(F)F)NCCN1CCOCC1 (centres undefined)	none
CCOc1ccc(N(CC(=O)Nc2ccc(OC)cc2)S(=O)(=O)c2c(C)[nH]c(=O)[nH]c2=O)cc1	VLA-4 inh 57 | VLA-4 allo CP inactive
Cc1ccc(-c2cc(C(=O)N3CCN(C4CCS(=O)(=O)C4)CC3)c3ccccc3n2)cc1 (centres undefined)	none (no result: MEX-5 binding) | VLA-4 allo CP inactive
Cc1ccc(-c2nn3c(C)nnc3c3ccccc23)cc1S(=O)(=O)NCc1ccco1	none | VLA-4 allo CP inactive
COc1ccc2[nH]c3c(Cl)ncnc3c2c1	none | VLA-4 allo CP inactive
S=C(NC1CCCCC1)N1CCN(Cc2ccccc2)CC1	none
CCOC(=O)C1=C(CC)Nc2ccccc2N/C1=N\S(=O)(=O)c1ccccc1F	none (no result: MEX-5 binding)
CCOc1ccc(NC(=O)CN(c2ccc(OCC)cc2)S(=O)(=O)c2c(C)[nH]c(=O)[nH]c2=O)cc1	none | VLA-4 allo CP inactive
CCN(C[C@H]1N[C@@](Cc2ccccc2)(C(=O)OC)[C@H]2C(=O)N(Cc3ccccc3)C(=O)[C@@H]12)C(=O)C1CCCCC1	none (no result: MEX-5 binding, GASC-1 inh) | VLA-4 allo CP inactive
CCCC(=O)N1CCN(Cc2ccc3c(c2)OCO3)CC1	none
Cc1ccc(NC(=O)C2CCN(C(=O)c3ccc(Cl)cc3)CC2)nc1	none | VLA-4 allo CP inactive
CCOC(=O)c1ccc(N2C(=O)CC(N3CCOCC3)C2=O)cc1 (centres undefined)	none | VLA-4 allo CP inactive
COc1ccc(C2CC(=O)Nc3cc(OC)c(OC)cc32)cc1Br (centres undefined)	none | VLA-4 allo CP inactive
COc1cccc(C(=O)Oc2ccc3ccc(=O)oc3c2)c1	none
C=CCNC(=O)c1cc2c(=O)n3ccccc3nc2s1	none
COc1ccc(OCCC(=O)NCCN2CCOCC2)cc1	none
CCN(C[C@H]1N[C@@](Cc2ccccc2)(C(=O)OC)[C@H]2C(=O)N(Cc3ccccc3)C(=O)[C@@H]12)C(=O)COc1ccccc1	VLA-4 inh 56 (no result: MEX-5 binding) | VLA-4 allo CP inactive
CC(NC(=O)c1ccccc1F)c1nnc(SCC(=O)Nc2nccs2)n1C (centres undefined)	none | VLA-4 allo CP inactive
COc1cc(C(=O)OCC(=O)Nc2c(F)c(F)c(F)c(F)c2F)cc(OC)c1OC	none | VLA-4 allo CP inactive
C/C(CC(=O)Nc1ccc2ccccc2c1)=N\NC(=O)c1cnccn1	none
CC(C)Cn1c(N)c(C(=O)CSc2ncccn2)c(=O)n(C)c1=O	none
CNS(=O)(=O)c1cccc(C(=O)OCC(=O)NC2CCCC(C)C2C)c1 (centres undefined)	none (no result: MEX-5 binding) | VLA-4 allo CP inactive
COCCCn1[nH]c2c3c(ccc2c1=O)C(=O)c1ccccc1C3=O	VLA-4 inh 92 | VLA-4 allo CP inactive
COCCn1nnnc1C(c1ccc(OC)cc1OC)N1CCN(c2ccccc2F)CC1 (centres undefined)	VLA-4 inh 99 | VLA-4 allo CP inactive
O=C(Cn1c(=O)oc2ccccc21)Nc1ccc(Cl)cc1Cl	none | VLA-4 allo CP inactive
COc1ccc(S(=O)(=O)N2CCCCC2)cc1NC(=O)c1cnc(C)cn1	none (no result: MEX-5 binding)
O=C(NCc1ccc2c(c1)OCO2)c1cc2n(n1)C(C(F)(F)F)CC(c1ccc3c(c1)OCO3)N2 (centres undefined)	none
Cc1cccc(C(=O)OCC(=O)N(C)c2ccccc2)c1C	none | VLA-4 allo CP inactive
COc1ccc(C(=O)N(Cc2ccco2)Cc2cccs2)c(O)c1	VLA-4 inh 54 | VLA-4 allo CP inactive
O=C(Cn1c(=O)oc2ccccc21)Nc1ccc(Br)cc1	none | VLA-4 allo CP inactive
COc1cc2c(cc1OC)/C(=C/C(C)=O)OC2	none (no result: VLA-4 inh, V-ATPase pHluor, MEX-5 binding, GASC-1 inh)
CCN(CC)S(=O)(=O)c1cccc(NC(=O)c2cccc(S(=O)(=O)N3CCCC3)c2)c1	none (no result: MEX-5 binding)
Cc1cccc(NC(=O)CSCC(=O)N(C)CCOc2ccc(Cl)cc2)c1	VLA-4 inh 52 | VLA-4 allo CP inactive
O=C1Nc2ccccc2C(=O)N(C2CCCC2)C1C(=O)NC1CC1 (centres undefined)	none (no result: VLA-4 inh, V-ATPase pHluor, MEX-5 binding, GASC-1 inh)
COc1cc2c(cc1OC)C(c1cc(OC)c(OC)cc1[N+](=O)[O-])N(C(C)=O)CC2 (centres undefined)	none | VLA-4 allo CP inactive
FC(F)(F)c1cccnc1N1CCN(c2ncnc3nc[nH]c23)CC1	VLA-4 inh 49.7 | VLA-4 allo CP inactive
CC(C)(C)NC(=O)c1ccc2c(c1)C1C3CCC(C3)C1C(c1ccccc1)N2 (centres undefined)	none
C#C[C@]1(O)CC[C@H]2[C@@H]3CCc4cc(OC5CCCC5)ccc4[C@H]3CC[C@@]21C	VLA-4 inh 53 | VLA-4 allo CP inactive
COc1ccccc1N1CCN(Cc2nc(-c3ccc(F)cc3)oc2C)CC1	VLA-4 inh 51.6 | VLA-4 allo CP inactive
O=C(Nc1cccc(F)c1)C1CCCN(C(=O)c2ccc(Cl)cc2)C1 (centres undefined)	none (no result: MEX-5 binding, GASC-1 inh)
CCOC(=O)c1[nH]c2ccccc2c1NC(=O)CC	none
Cc1ccc(C(=O)OCC(=O)Nc2cccc(Cl)c2C)c(O)c1	none | VLA-4 allo CP inactive
COc1ccc2[nH]c3c(c2c1)CCN1C(=O)N([C@@H](C)C(=O)NC2CCN(Cc4ccccc4)CC2)C(=O)[C@]31C	none
CC(C)(C)C(=O)Nc1nnc(SCC(=O)NC2CC2)s1	none
Cc1ccc(N2C(=O)c3cccc4c([N+](=O)[O-])ccc(c34)C2=O)c2cccnc12	none
CC1CCCC(NC(=O)CCNS(=O)(=O)c2ccc(Br)cc2)C1C (centres undefined)	VLA-4 inh 52 | VLA-4 allo CP inactive
CC(C)C(NS(=O)(=O)c1ccccc1)C(=O)N1CCCC1 (centres undefined)	none
CSc1ccccc1OCc1cc(C(=O)N2CCCC2c2nonc2C)no1 (centres undefined)	none
CCCS(=O)(=O)NC(=O)C1(C)CCCN(C(=O)c2cccc3ccccc23)C1 (centres undefined)	none (no result: VLA-4 inh, V-ATPase pHluor, MEX-5 binding, GASC-1 inh)
Cc1nc(C)c(C(=O)Nc2cccc(F)c2)s1	none
COc1ccc([C@@]2(O)c3c(ccc(CC=C(C)C)c3O)NC(=O)[C@@H]2OC)cc1	none | VLA-4 allo CP inactive
Cc1cccc(NC(=O)C2CCN(C(=O)c3ccc(F)cc3)CC2)n1	none | VLA-4 allo CP inactive
C1CCCN(c2nc3nonc3nc2N2CCCCCC2)CC1	none
C=CCN(CC=C)Cc1cc(=O)oc2ccc3ccccc3c12	none (no result: VLA-4 inh, V-ATPase pHluor, MEX-5 binding, GASC-1 inh)
COCCn1c(SCC(=O)NCc2ccccc2)nc2ccccc21	none
Clc1ccc(Oc2cnc3ccccc3n2)cc1	none
Cc1ccc(C(=O)C(OC(=O)c2cnccn2)c2ccccc2)cc1 (centres undefined)	none | VLA-4 allo CP inactive
COc1ccc(/C=N/c2sc3c(c2C#N)CCN(Cc2ccccc2)C3)c(O)c1	none (no result: Exocytosis inh, V-ATPase pHluor, HTR2A ag)

High-throughput results as filed in PubChem.
